In the library only some 4.8% were active in any assay of this set; here they are far more common.
DAX1 inh-1: inhibitors of DAX1 repression of SF-1 activated StAR promoter. AID 652010. HEK293T StAR-luciferase reporter, SF-1/DAX-1 repression relief. inhibition, % at 6.8 µM. actives 1.1% (n = 370,000);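 active means inhibition above the mean over all tested compounds plus 3 SD, cut at about 3.6% in these data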;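 further: 0% = DAX-1 cells with DMSO and 100% = cells lacking DAX-1 with DMSO; higher inhibition means more luminescence from relief of DAX-1 repression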
hgDAF-12 ag: hgDAF-12 agonism, primary luciferase screen; HEK293 GAL4-hgDAF12 UAS-luciferase reporter, agonist luminescence; normalized to butyrate control; activation, % at 6.8 µM; actives 1.8% (n = 370,000);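 active means activation above a cutoff set at the mean of all screened compounds plus 3 SD, cut at about 10% in these data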;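 further: 0% = DMSO wells and 100% = sodium butyrate wells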
hcDAF-12 act: activates DAF-12 receptor from parasite H. contortus; HEK293 hcDAF-12 lit1-tk-luc reporter, luminescence; 0% DMSO, 100% Δ7-dafachronic acid; activation, % at 6.8 µM; actives 1.4% (n = 370,000);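 active means activation above the mean of all tested compounds plus 3 SD, cut at about 5.5% in these data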;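 further: 100% = response to 3 µM Δ7-dafachronic acid high control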
DAX1 inh-2: inhibits human nuclear receptor DAX1; P51843; HEK293 Gal4-DAX1 luciferase reporter, luminescence; inhibition, % at 6.75 µM; actives 0.99% (n = 340,000); AID 504766;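 active means inhibition above the mean over all tested compounds plus 3 SD, cut at about 4.2% in these data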;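 further: 0% = DAX1-transfected cells with DMSO and 100% = empty-vector control cells with DMSO; inhibition shows as a rise in luminescence from relieved DAX1 repression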
Target sequence (P51843 207-470 limits assumed): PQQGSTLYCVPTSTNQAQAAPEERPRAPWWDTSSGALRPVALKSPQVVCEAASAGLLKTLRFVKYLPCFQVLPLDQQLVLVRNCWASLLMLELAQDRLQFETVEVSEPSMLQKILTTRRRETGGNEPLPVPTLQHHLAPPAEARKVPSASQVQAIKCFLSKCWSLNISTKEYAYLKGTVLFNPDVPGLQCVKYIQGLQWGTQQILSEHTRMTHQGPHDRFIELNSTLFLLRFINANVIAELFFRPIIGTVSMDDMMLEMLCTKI
ssDAF-12 act: activates DAF-12 receptor from parasite S. stercoralis. HEK293 ssDAF-12/GRIP1 lit1-tk-luc reporter, luminescence; % of 3 µM dafachronic acid response. activation, % at 6.8 µM. actives 1% (n = 370,000). AID 652126;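 active means activation above the mean over all tested compounds plus 3 SD, cut at about 0.9% in these data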;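 further: 0% = DMSO-only wells and 100% = 3 µM delta7-dafachronic acid wells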
SMARCA2 activ: increases SMARCA2 function in MMTV reporter cells. MG213 cells, MMTV-luciferase reporter, dexamethasone, overnight. activation, % at 9.1 µM. actives 1% (n = 370,000). AID 652017; in the data active means activation above about 7.8%;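 further: 0% = vehicle wells and 100% = reference activator wells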
SMARCA2 act conf: confirmation of SMARCA2 (BRM) function activators; activation, % at 9.1 µM; MG213 cells, MMTV-luciferase with dexamethasone, luminescence, overnight; MG213 cells expressing E1A, Rb sequestered; DMSO wells 0%, reference activator 100%; shares compounds with SMARCA2 activ; actives 30% (n = 3,500); AID 652260;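 active means activation above its plate's cutoff, the mean activation of tested wells plus 3 SD, cut at about 7.9% in these data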
VP16 Luc act: activates GAL4-VP16 luciferase, flagging SMARCA2 activator hits | shares compounds with SMARCA2 activ | HEK293 GAL4-VP16 pG5luc reporter, luciferase luminescence; scaled: DMSO wells 0%, SAHA wells 100% | activation, % at 9.1 µM | actives 41% (n = 3,500) | AID 686939;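 active means activation above the solvent-only control well mean plus 3 SD, averaged across control plates, cut at about 5.2% in these data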
Starred values were filed as active, the others as inactive; nt = no result given; ! = not active in a repeat.

SMILES | DAX1 inh-1 | hgDAF-12 ag | hcDAF-12 act | DAX1 inh-2 | ssDAF-12 act | SMARCA2 activ | SMARCA2 act conf | VP16 Luc act
CCOC(=O)C(=O)Nc1ccccc1C(=O)Nc1ccc(OC)cc1 | 1 | 0 | 0 | 1 | -1 | 9.1* | 0 | 1
CN1CC=C(c2ccccc2)N(c2ccc(Br)cc2)C1=O | 0 | 7 | 3 | nt | -1 | 6 | nt | nt
Oc1cccc(C=NNc2ccccn2)c1 | 2 | 4 | -2 | 4 | 0 | -1 | nt | nt
O=S1(=O)c2c(cccc2N2CC[C@H](O)C2)O[C@H]2CCN1C2 | -1 | 0 | 0 | nt | -1 | 0 | nt | nt
CCN(CC)C(=O)CC[C@H]1CC[C@]2(CCCN(C(=O)c3ccno3)C2)O1 | 3 | -4 | -1 | nt | -1 | 1 | nt | nt
CCN(CC)CC(=O)NN(Cc1ccccc1)c1ccccc1 | 1 | 0 | -1 | 1 | -2 | 1 | nt | nt
Cc1nccn1-c1ccc(NC(=O)[C@@H](Cc2ccccc2)NC(=O)[C@H]2O[C@@H](n3ccc(=O)[nH]c3=O)[C@H](O)[C@@H]2O)cc1 | 0 | 6 | -2 | nt | -1 | -3 | nt | nt
COc1ccc(S(=O)(=O)N2CCN(C(=O)Cc3cccs3)CC2)cc1 | 0 | 0 | 2 | 1 | -1 | 9.5* | 0 | 1
Cc1ccc2[nH]c(=O)c(COC(=O)c3cccs3)cc2c1 | 0 | 3 | 0 | -1 | 0 | 8.6* | -2 | -1
Cc1ccc2nc(SCC(=O)N3CCOCC3)[nH]c2c1 | 3 | 8 | 2 | 1 | 0 | 1 | nt | nt
NC1=NS(=O)(=O)Nc2ccccc21 | nt | 1 | -2 | nt | -2 | nt | nt | nt
N#Cc1ccccc1OCC(=O)Nc1ccc2c(c1)OCCO2 | 4.1* | 12* | 6.5* | 1 | 0 | 8.5* | 4 | 6.3*
O=C(/C=C/c1ccco1)N1CCN(c2ncccn2)CC1 | 0 | 5 | 0 | 0 | -2 | 8.8* | 6 | 6.5*
CC(C)C(=O)N1CC[C@H]2[C@H](CCCN2Cc2ccc(F)cc2)C1 | 0 | 2 | -4 | nt | -1 | -1 | nt | nt
CC(C)[C@H](N)C(=O)N[C@@H](Cc1ccccc1)C(=O)N1CCC2CCN(S(=O)(=O)c3ccccc3)CC21 (some centres not stated) | 0 | 5 | -1 | nt | -2 | -2 | nt | nt
COc1ccc(C2=Nc3ccccc3N(C(=O)c3ccncc3)C2C(=O)NC(C)C)cc1 (configuration not stated) | 0 | 5 | 1 | nt | -1 | 9.7* | 0 | 3
COC(=O)[C@]1(CNC(=O)Nc2ccc(C)c(Cl)c2)CC(=O)N(C)[C@@H]1c1ccccc1 | -1 | -5 | -1 | nt | -2 | -4 | nt | nt
c1cc(-c2noc(CC3CCCCC3)n2)ccn1 | 1 | 2 | 0 | 0 | 0 | 6 | nt | nt
COC(=O)Cc1nnn2c1[C@H](C)[C@H](c1ccccc1Br)OC[C@H](C)C2 | -1 | 0 | -1 | nt | -1 | -1 | nt | nt
N#Cc1cnc2sc3ccccc3n2c1=N | 2 | 7 | 3 | 1 | 0 | 9.5* | 9.2* | 7.0*
Cc1ccc(C(=O)CSc2nc(C)cc(=O)[nH]2)cc1 | 0 | 2 | 0 | -1 | -2 | 8.2* | -2 | 0
O=C(NC1CCCC1)c1ccc(COc2ccccc2)o1 | 0 | 2 | 2 | nt | -1 | -1 | nt | nt
Nc1ccc2c(c1)C(=O)c1cc(N)c(Cl)cc1-2 | 0 | 10 | 2 | -1 | 0 | 11* | 11* | 3
Cc1ccc(/C=C(\NC(=O)c2ccc(C)cc2)c2nc(=S)[nH][nH]2)cc1 | 1 | 2 | 1 | 0 | -1 | 10* | -1 | 1
c1ccc(Cc2nnc3n2CCCCC3)cc1 | 0 | 2 | -1 | 0 | -1 | -2 | nt | nt
SMILES | DAX1 inh-1 | hgDAF-12 ag | hcDAF-12 act | DAX1 inh-2 | ssDAF-12 act | SMARCA2 activ | SMARCA2 act conf | VP16 Luc act
Nc1ccccc1/C=C/c1ccccc1N | 2 | 4 | 1 | 2 | -1 | 9.9* | 14* | 10*
CCOc1ccc2nc(NC(=O)NC3CCCCC3)sc2c1 | 0 | -1 | 0 | 0 | -1 | -2 | nt | nt
Cc1ccc(Nc2nc(N)nc(CC#N)n2)cc1 | 1 | 4 | 3 | 2 | -1 | 12* | 8 | 6.6*
CCCC(CCC)C(=O)O | -1 | -2 | 0 | 0 | -1 | 8.1*! | -1 | 0
Cc1ccc(-n2c(SCC(=O)c3ccc(F)cc3)nnc2-c2cccnc2)cc1 | -1 | -4 | -1 | nt | -2 | 0 | nt | nt
O=c1c2ccccc2n(CC(O)CN2CCCCC2)c2ccccc12 (configuration not stated) | 1 | 1 | -1 | nt | -1 | 9.4* | 4 | -2
Nc1nc(Sc2ccc([N+](=O)[O-])c3nonc23)c2[nH]cnc2n1 | -4 | -3 | 0 | 1 | -1 | 26* | -15 | 1
Cc1ccc2cc(CCNC(=O)c3cccs3)c(=O)[nH]c2c1 | 2 | 10 | 1 | 2 | -1 | 8.1* | 6 | 8.3*
CC1=CC(=O)C(Sc2ccc(C)cc2)=CC1=O | -1 | -5 | 1 | 0 | -1 | 8.1* | -4 | 6.2*
COCCn1c(SCC(=O)Nc2ccc(C(N)=O)cc2)nc2c([nH]c3ccccc32)c1=O | -3 | 3 | 5 | 2 | 0 | -3 | nt | nt
Cc1ccc2cc(CCNC(=O)CCCc3ccccc3)c(=O)[nH]c2c1C | 2 | 0 | 2 | 0 | -1 | -1 | nt | nt
O=C1NC2c3c(I)sc(I)c3C(=O)C2O1 (configuration not stated) | -1 | 2 | -1 | 0 | -2 | 8.7* | -4 | 0
CCOC(=O)NC[C@@]1(C(=O)OC)CC(=O)N(Cc2ccc(Cl)cc2)[C@@H]1c1ccc(OC)cc1 | -1 | -2 | 4 | nt | 0 | -3 | nt | nt
CCCCNC(=O)C1(C(=O)c2ccc(OC)cc2)CC(c2ccccc2C(F)(F)F)=NO1 (configuration not stated) | -1 | -2 | -2 | nt | -2 | -4 | nt | nt
CC(COc1ccc(C#N)cc1)CN1CCC(C(O)(c2ccccc2)c2ccccc2)CC1 (configuration not stated) | 0 | 0 | 0 | nt | -1 | -1 | nt | nt

Source: PubChem
